PubChem BioAssay (EPA / NIEHS)
Results filed as inconclusive are left out. Where a structure was tested more than once in an assay, its records may differ in their call. Calls of active or inactive are those of the source. How the source made its calls: active means hit-call score of the fitted dose curve at least 0.9, where 1 is the maximum; inconclusive means response in the unintended direction; inactive means score below 0.9.

The compounds below were run against Hepatocyte nuclear factor 4-alpha (Homo sapiens) (UniProt P41235) (assay: ATG_HNF4a_TRANS: Attagene TRANS-FACTORIAL HepG2 Assay for human Hepatocyte Nuclear Factor 4 alpha (HNF4a) (AID 2282982)). Conditions: HepG2 HNF4a transactivation reporter, mRNA readout.
Procedure: ATG_TRANS is a cell-based, multiplexed-readout assay that uses HepG2, a human liver cell line, with measurements taken at 24 hours after chemical dosing in a 24-well plate.ATG_HNF4a_TRANS is one of 30 assay component(s) measured or calculated from the ATG_TRANS assay. It is designed to make measurements of mRNA induction, a form of inducible reporter, as detected with fluorescence intensity signals by Reverse transcription polymerase chain reaction (RT-PCR) and Capillary electrophoresis technology.Data from the assay component ATG_HNF4a_TRANS was analyzed into 1 assay endpoint. This assay endpoint, ATG_HNF4a_TRANS, was analyzed in the positive analysis fitting direction relative to DMSO as the negative control and baseline of activity. Using a type of inducible reporter, measures of mRNA for gain-of-signal activity can be used to understand the reporter gene at the transcription factor-level as they relate to the gene HNF4A. Furthermore, this assay endpoint can be referred to as a primary readout, because this assay has produced multiple assay endpoints where this one serves a reporter gene function. To generalize the intended target to other relatable targets, this assay endpoint is annotated to the nuclear receptor intended target family, where the subfamily is orphan.
Human liver HepG2 cells are transiently transfected with multiple reporter transcription units (MRTUs) in 6-well plates using FuGene 6 reagent (Roche; 3 ml FuGene/1 mg DNA). The MRTU constructs are regulated by a cis-regulating element (promoter). […] A major difference between the CIS and TRANS system is that in CIS activities of endogenous TFs are measured, whereas the TRANS assay evaluates changes in activities of exogenous, chimeric NR-Gal4 proteins. […] At the end of 24 hour incubation, total RNA was isolated using TriZol reagent (Invitrogen). The isolated RNA is then reverse-transcribed using oligo(dT) primer and Mo-MLV reverse transcriptase (Invitrogen) with DNAse I (Ambion) treatment for 30 min. The one-tenth of the produced cDNA was amplified by PCR using Taq DNA polymerase (Invitrogen) and two reporter sequence-specific primers. The PCR products were fluorescently labeled by primer extension with 6-arboxyfluorescein (6-FAM) 5'-labeled reporter sequence-specific primer (2 min at 95 C, 20 s at 68 C and 10 min at 72 C) and these products were digested with 5U of HpaI (New England Biolabs) for 2h at 37 C. The fragments were purified using Qiaquick PCR columns (Qiagen), analyzed on an ABI 3130xL genetic analyzer (Applied Biosystems) with peak positions identified by using a set of X-rhodamine (ROX)-labeled MapMarker1000 molecular weight standards (BioVentures). The raw capillary electrophoresis data was processed using Attagraph software (Attagene).

Sequence of Hepatocyte nuclear factor 4-alpha (Homo sapiens) (P41235 whole entry, looked up): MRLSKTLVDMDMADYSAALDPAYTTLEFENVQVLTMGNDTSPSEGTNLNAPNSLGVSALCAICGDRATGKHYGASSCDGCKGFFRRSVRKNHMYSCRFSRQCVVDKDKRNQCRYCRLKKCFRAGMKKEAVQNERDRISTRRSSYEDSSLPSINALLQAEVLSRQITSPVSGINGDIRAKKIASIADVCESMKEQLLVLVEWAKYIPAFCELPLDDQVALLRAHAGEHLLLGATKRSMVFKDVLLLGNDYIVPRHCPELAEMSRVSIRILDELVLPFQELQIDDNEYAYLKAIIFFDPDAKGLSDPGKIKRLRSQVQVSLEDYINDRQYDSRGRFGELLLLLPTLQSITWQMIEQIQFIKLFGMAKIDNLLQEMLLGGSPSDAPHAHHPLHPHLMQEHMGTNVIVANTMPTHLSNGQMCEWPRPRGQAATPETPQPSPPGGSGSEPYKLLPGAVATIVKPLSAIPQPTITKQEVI

For `CCCCCCCCCCCCOC(=O)c1cc(O)c(O)c(O)c1`, which outcome is on record?
The outcome was “inactive”.

How did the outcome turn out when `O=C1C=CC(=O)N1c1cccc(N2C(=O)C=CC2=O)c1` was run?
Its outcome is “inactive”.

Which outcome does the source give for `Cc1ccc(C(=O)c2ccccc2)cc1` here?
The outcome was “inactive”.

For `CCCCC(CC)C(=O)O` (stereo not given), which outcome is on record?
Its outcome is “inactive”.

With `O=C(F)C(F)(F)C(F)(F)C(F)(F)C(F)F` as the compound, how does the outcome read?
Its outcome is “inactive”.

How did the outcome turn out when `CCOC=C(C(=O)OCC)C(=O)OCC` was run?
Its outcome is “inactive”.

`COc1ccc(C#N)cc1` was tested. Which outcome did it give?
Its outcome is “inactive”.

How did the outcome turn out when `FC(F)(F)N1C(F)(F)C(F)(F)OC(F)(F)C1(F)F` was run?
Its outcome is “inactive”.

With `CN(CCO)S(=O)(=O)C(F)(F)C(F)(F)C(F)(F)C(F)(F)C(F)(F)C(F)(F)C(F)(F)C(F)(F)F` as the compound, how does the outcome read?
The outcome was “inactive”.

With `CCCCCCOC(=O)c1ccc(O)cc1` as the compound, how does the outcome read?
Its outcome is “inactive”.

`C=CCOCC(CO)(CO)CO` was tested. Which outcome did it give?
The outcome was “inactive”.

`C[C@]12CC[C@@H]3c4ccc(O)cc4CC[C@H]3[C@@H]1C[C@@H](O)[C@@H]2O` was tested. Which outcome did it give?
Its outcome is “inactive”.

For `O=C(NO)c1ccccc1`, which outcome is on record?
The outcome was “inactive”.

For `CC(C)(C)C1CCCCC1O` (stereo not given), which outcome is on record?
Its outcome is “inactive”.

With `CN(C)c1ccc(C(=C2C=CC(=[N+](C)C)C=C2)c2ccccc2)cc1` as the compound, how does the outcome read?
Its outcome is “inactive”.

How did the outcome turn out when `c1ccc(CNc2ncnc3c2ncn3C2CCCCO2)cc1` (stereo not given) was run?
Its outcome is “inactive”.

`O=C1c2ccccc2C(=O)c2c(O)c(O)cc(O)c21` was tested. Which outcome did it give?
Its outcome is “inactive”.

How did the outcome turn out when `CC[N+](CC)(CC)Cc1ccccc1` was run?
The outcome was “inactive”.

How did the outcome turn out when `c1cnc2c(c1)ccc1cccnc12` was run?
Its outcome is “inactive”.

For `CCOC=O`, which outcome is on record?
The outcome was “inactive”.

`CCCC=O` was tested. Which outcome did it give?
Its outcome is “inactive”.

For `NNc1nc(-c2ccc([N+](=O)[O-])cc2)cs1`, which outcome is on record?
The outcome was “inactive”.

`CC(=O)Nc1ccc(S(N)(=O)=O)cc1` was tested. Which outcome did it give?
The outcome was “inactive”.

For `O=S(=O)(O)c1ccccc1`, which outcome is on record?
The outcome was “inactive”.

`CC(O)COc1ccccc1` (stereo not given) was tested. Which outcome did it give?
Its outcome is “inactive”.

How did the outcome turn out when `Cc1ccc(S(=O)(=O)O)cc1` was run?
Its outcome is “inactive”.

What does the source list for `NC(=NCCCCCCN=C(N)/N=C(\N)Nc1ccc(Cl)cc1)/N=C(\N)Nc1ccc(Cl)cc1`?
outcome: inactive; AC50: 25.7 µM (active)

Which outcome does the source give for `CC(C)C=O` here?
Its outcome is “inactive”.

`CCCCCCCCCCCC[N+](C)(C)CCCCCCCCCCCC` was tested. Which AC50 did it give?
The AC50 was 58.1 µM (active).

With `O=C1Cc2ccccc2N1c1c(Cl)cccc1Cl` as the compound, how does the outcome read?
Its outcome is “inactive”.

For `C=CC(F)(F)C(F)(F)C(F)(F)C(F)(F)F`, which outcome is on record?
Its outcome is “inactive”.

For `Nc1ccc(O)c(C(=O)O)c1`, which outcome is on record?
Its outcome is “inactive”.

`CCCCc1ccc2ccccc2c1S(=O)(=O)O` was tested. Which outcome did it give?
Its outcome is “inactive”.

How did the outcome turn out when `CCOC(OCC)C(=O)c1ccccc1` was run?
The outcome was “inactive”.

How did the outcome turn out when `CCCCCCCCCCCCCCCC(=O)OC` was run?
The outcome was “inactive”.

Which outcome does the source give for `Clc1ccc2c(Cl)ccnc2c1` here?
Its outcome is “inactive”.

For `O=C(CC(=O)C(F)(F)C(F)(F)C(F)(F)F)c1cccs1`, which outcome is on record?
Its outcome is “inactive”.

With `C=CC(=O)OCC(CO)(COCC(COC(=O)C=C)(COC(=O)C=C)COC(=O)C=C)COC(=O)C=C` as the compound, how does the outcome read?
Its outcome is “inactive”.

With `O=C(OC(=O)C(F)(F)C(F)(F)F)C(F)(F)C(F)(F)F` as the compound, how does the outcome read?
Its outcome is “inactive”.
